# Source: the supplement of paper PMC12024424
# Counter-ions that a name gives are not always drawn.
# System: Staphylococcus aureus Sa2 (MRSA, cystic fibrosis isolate)
# Assay: growth reduction vs untreated control (viable cell count); higher = stronger antibacterial activity; extreme values may be limits of the assay
# Conditions: 0.1 mM; 24 h
# Experimental: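 Single-dose screen of the MedChem Express Drug Repurposing Library (0.1 mM, 1% DMSO) against planktonic MRSA S. aureus Sa2 (CF isolate) in TSB in 96-well plates, 37 °C aerobic, 24 h. Assays were run in triplicate and repeated twice.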
row,SMILES,growth reduction [%]
1,Cc1ccc(C(=O)N(CCCN)[C@@H](c2nc3cc(Cl)ccc3c(=O)n2Cc2ccccc2)C(C)C)cc1 [Ispinesib],100
2,COCc1c(C(C)C)nc(C(C)C)c(/C=C/[C@@H](O)C[C@@H](O)CC(=O)O)c1-c1ccc(F)cc1 [Cerivastatin (sodium)],99
3,CC1=CC(=O)c2ccccc2C1=O [Menadione],100
4,COc1cc2c(Nc3ccc(Cl)c(Cl)c3F)ncnc2cc1OC[C@@H]1C[C@@H]2CN(C)C[C@@H]2C1 [Tesevatinib],100
5,CC(C)COc1ccc(CNC(=O)N(Cc2ccc(F)cc2)C2CCN(C)CC2)cc1 [Pimavanserin],100
6,CC(=O)O[C@@H]1CC[C@@]2(C)[C@@H](CC[C@]3(C)[C@@H]2C(=O)C=C2[C@@H]4[C@@H](C)[C@H](C)CC[C@]4(C)CC[C@]23C)[C@@]1(C)C(=O)O,100
7,CN(C)C(=O)/C=C/CNCCOc1ccc(/C(=C(/CC(F)(F)F)c2ccccc2)c2ccc3[nH]nc(F)c3c2)cn1,100
8,Nc1ncccc1-c1nc2ccc(-c3ccccc3)nc2n1-c1ccc(C2(N)CCC2)cc1 [Miransertib],95
9,CC(C)(C)Cn1c(N)nc2ccc(-c3[nH]c(C(C)(C)C)nc3-c3ccc(F)cc3)nc21 [Ralimetinib dimesylate],97
10,O/N=c1\cc(-c2cc3sccc3cn2)oc2ccc(CCCN3CCOCC3)cc12 [Foliglurax (monohydrochloride)],100
11,C/C=C(/C(=C/C)c1ccc(O)cc1)c1ccc(O)cc1 [Dienestrol],92
12,O=C(O)c1cc(-c2ccc(F)cc2F)ccc1O [Diflunisal],98
13,CC(C)c1cc(Oc2c(Br)cc(NC(=O)CC(=O)O)cc2Br)ccc1O [Eprotirome],100
14,C[C@H]1O[C@@H](n2cc(F)c(=O)[nH]c2=O)[C@H](O)[C@@H]1O [Doxifluridine],100
15,CCCCc1oc2ccc(NS(C)(=O)=O)cc2c1C(=O)c1ccc(OCCCN(CCCC)CCCC)cc1 [Dronedarone (Hydrochloride)],100
16,CCN(CC)CC#CCOC(=O)C(O)(c1ccccc1)C1CCCCC1 (stereo not drawn) [Oxybutynin (chloride)],91
17,CN(Cc1cnc2nc(N)nc(N)c2n1)c1ccc(C(=O)N[C@@H](CCC(=O)O)C(=O)O)cc1 [Methotrexate],95
18,O=C(NCc1ccc(Oc2ccccc2)cc1)c1nc(-c2cc(Br)c(O)c(Br)c2)no1,100
19,CNCc1ccc(C)c(NC(=O)c2ccc(Nc3nc(-c4ccccc4)c4ccccc4n3)cc2)c1,100

row,SMILES,growth reduction [%]
1,CN1C(=O)[C@@H](NC(=O)c2n[nH]c(Cc3ccccc3)n2)COc2ccccc21,90
2,Oc1ccc2c(c1)CC[C@H](c1ccccc1)[C@@H]2c1ccc(OCCN2CCCC2)cc1 [Lasofoxifene (Tartrate)],100
3,COc1ccc(Cl)c(Nc2nc3ccccc3nc2NS(=O)(=O)c2cccc(NC(=O)C(C)(C)N)c2)c1 [Pilaralisib],100
4,C=C1CC[C@H](O)C/C1=C/C=C1\CCC[C@]2(C)[C@@H]([C@H](C)/C=C/[C@H](C)C(C)C)CC[C@@H]12 [Vitamin D2],100
5,Cc1cc(C2CCCCC2)n(O)c(=O)c1 [Ciclopirox],100
6,Cc1ccc(C#Cc2ccc(S(=O)(=O)N[C@H](Cc3c[nH]c4ccccc34)C(=O)O)s2)cc1,100
7,CN1CCCC(CC2c3ccccc3Sc3ccccc32)C1 (stereo not drawn) [Metixene hydrochloride hydrate],100
8,CC[C@@]1(O)C[C@H](O[C@H]2C[C@H](N(C)C)[C@H](O[C@H]3C[C@H](O)[C@H](O[C@H]4CCC(=O)[C@H](C)O4)[C@H](C)O3)[C@H](C)O2)c2c(cc3c(c2O)C(=O)c2c(O)cccc2C3=O)[C@H]1C(=O)OC [Aclacinomycin A hydrochloride],100
9,O=C(O)Cc1ccc(Cc2cc(-c3cccc(Cl)c3)nc(C(F)(F)F)c2)cc1,100
10,Cc1cc2c(cc1CC(=O)c1sccc1S(=O)(=O)Nc1onc(C)c1Cl)OCO2 [Sitaxsentan (sodium)],90
11,COc1ccc(CN2CCN(C(c3ccc(F)cc3)c3ccc(F)cc3)CC2)c(OC)c1OC [Lomerizine dihydrochloride],98
12,CCCCN(CCCC)CCC(O)c1cc2c(Cl)cc(Cl)cc2c2cc(C(F)(F)F)ccc12 (stereo not drawn) [Halofantrine hydrochloride],94
13,CCCCCCCCCCCC[N+](C)(C)CCOc1ccccc1 [Domiphen (bromide)],100
14,Clc1ccccc1C(c1ccccc1)(c1ccccc1)n1ccnc1 [Clotrimazole],100
15,O=C(OCC(O)CO)c1ccccc1Nc1ccnc2cc(Cl)ccc12 (stereo not drawn) [Glafenine],100
16,Oc1c(Cl)cc(Cl)cc1Sc1cc(Cl)cc(Cl)c1O [Bithionol],100
17,CC(C)(C)CC(C)(C)c1ccc(OCCOCC[N+](C)(C)Cc2ccccc2)cc1 [Benzethonium chloride],100
18,C[C@@H]1CCc2ncc(F)cc2[C@H]2CCCN2c2ccn3ncc(c3n2)C(=O)N1 [Selitrectinib],97
19,C#C[C@]1(O)CC[C@H]2[C@@H]3CCc4cc(OC5CCCC5)ccc4[C@H]3CC[C@@]21C [Quinestrol],99
